Source: PubChem
A549 tox-1 – A549 cytotoxicity, counter-screen for Nrf2 inhibitors; A549 ARE-Fluc cells, CellTiter-Fluor viability, 18-24 h; Potency, µM (top dose mostly 46 µM), without a hit: top-dose activity change, negative = cytotoxicity, actives largely listed as inhibitors; hit rate 0.16% among 390,000; AID 504648; also: % is scaled to controls: 0 for no effect and ±100 for the full control effect
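Cytotoxicity counterscreen: CellTiter-Fluor fluorescence was measured in A549 ARE_Fluc cells after 18-24 h of compound exposure in a concentration series. The subsequent BugLite luminescent read reports ARE-luciferase activity.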
TrxR1 substrate – is turned over as a substrate by rat TrxR1; O89049; purified TrxR1 substrate turnover, NADPH consumption readout; Potency, µM (doses to about 114 µM), inactives show at the top dose activity change, negative = substrate turnover; hit rate 0.01% among 390,000; AID 588456; also: % is scaled to controls: 0 for no effect and ±100 for the full control effect; nearly all actives have a fitted effect of over 50% in size
Target sequence (O89049 whole entry, looked up): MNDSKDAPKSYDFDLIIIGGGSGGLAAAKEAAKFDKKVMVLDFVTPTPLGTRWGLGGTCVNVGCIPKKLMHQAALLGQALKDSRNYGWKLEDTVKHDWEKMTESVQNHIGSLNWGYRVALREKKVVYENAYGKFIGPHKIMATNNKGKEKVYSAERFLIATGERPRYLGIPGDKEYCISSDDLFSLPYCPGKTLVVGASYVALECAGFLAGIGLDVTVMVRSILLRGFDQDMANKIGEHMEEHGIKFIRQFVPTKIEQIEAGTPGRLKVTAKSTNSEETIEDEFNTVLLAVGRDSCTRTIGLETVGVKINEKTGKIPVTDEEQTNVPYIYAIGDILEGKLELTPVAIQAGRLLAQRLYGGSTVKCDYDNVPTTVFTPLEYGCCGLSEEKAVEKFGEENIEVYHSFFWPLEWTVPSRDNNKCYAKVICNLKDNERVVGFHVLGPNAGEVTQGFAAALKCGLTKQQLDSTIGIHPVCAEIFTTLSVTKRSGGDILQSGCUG
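Rat TrxR1, dispensed at 90 nM, was prereduced with 400 uM NADPH (final) for 5 min at ~22 deg C, then incubated with compound 15 min before 400 uM selenite. A first-read NADPH fluorescence drop versus no-compound background flagged substrates.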
Nrf2 activator – activators of Nrf2 (ARE) signaling; Potency, µM (titrated, usually from 46.1 µM), inactives show at the top dose activation, actives largely listed as activators; AREc32 ARE-luciferase reporter (MCF7-derived line), luminescence, 24 h; hit rate 0.31% among 410,000; also: % of control where 0% means no effect; nearly all actives have a fitted effect of over 65% in size
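AREc32_Fluc, 1000 cells/well, OPTI-MEM + 5% FBS, o/n 37 deg C 5% CO2; 23 nL cpd by pin tool, 24 hr; Steady-Glo 30 min RT, luminescence.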
Nrf2 block – inhibitors of Nrf2 signaling. A549 ARE-Fluc reporter, luciferase luminescence, 18-24 h. Potency, µM (top dose mostly 46 µM), for the others: at the top dose activity change, negative = inhibition, usual class: inhibitors. hit rate 2.1% among 360,000. AID 504444; also: % is scaled to controls: 0 for no effect and ±100 for the full control effect; nearly all actives have a fitted effect of over 60% in size
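Two sequential reads on A549 ARE_Fluc cells exposed to compound for 18-24 h: a CellTiter-Fluor fluorescence read for viability, then a luciferase luminescence read for Nrf2/ARE activity.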
GALK inhibitor – inhibitors of human galactokinase | P51570 | Purified GALK, Kinase-Glo residual ATP luminescence | Potency, µM (series often up to 57.5 µM), for inactives: top-dose activity change, negative = inhibition, hits mostly inhibitors | hit rate 0.007% among 270,000 | AID 1868; also: % is scaled to controls: 0 for no effect and ±100 for the full control effect
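GALK at 5 nM final was combined with compound, 35 uM ATP and 100 uM galactose in HEPES pH8.0 with MgCl2 and DTT. The reaction ran one hour at room temperature before luminescent ATP detection.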
TrxR1 inh – inhibitors of rat thioredoxin reductase 1; Potency, µM (series often up to 114 µM), for inactives: at the highest dose activity change, negative = inhibition, usual class: inhibitors; hit rate 1% among 390,000; recombinant rTrxR1, NADPH fluorescence consumption, selenite substrate; O89049; also: % is scaled to controls: 0 for no effect and ±100 for the full control effect; nearly all actives have a fitted effect of over 65% in size
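Rat TrxR1 (90 nM in the dispensed reagent) was pre-reduced with 400 uM NADPH for 5 min at room temperature, then incubated with compound for 15 min. After 400 uM selenite was added, NADPH fluorescence (Ex 340/Em 450 nm) was followed for 8 min.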
FLuc counter 3 – counter-screen for Nrf2 inhibitors: firefly luciferase enzyme inhibition; shares compounds with Nrf2 block; AID 720522; hit rate 4% among 1,400; purified firefly luciferase, luminescence inhibition; Potency, µM (titrated, usually from 57.5 µM), for inactives: at the top dose activity change, negative = inhibition, hits mostly inhibitors; also: % is scaled to controls: 0 for no effect and ±100 for the full control effect; nearly all actives have a fitted effect of over 65% in size
A549 tox-2 – counter-screen for Nrf2 inhibitors: cytotoxicity in A549 ARE cells. shares compounds with Nrf2 block. A549 ARE-Fluc cells, cytotoxicity counterscreen. Potency, µM (highest dose often 46.1 µM), for inactives: at the highest dose activity change, negative = cytotoxicity, usual class: inhibitors. hit rate 2% among 1,400. AID 720523;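 also: cells exposed to compounds for 18 to 24 hours; % is scaled to controls: 0 for no effect and ±100 for the full control effect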
ARE-Fluc inh – Nrf2 inhibition confirmed, A549 ARE-luciferase. Potency, µM (top dose mostly 46.1 µM), for inactives: at the highest dose activity change, negative = inhibition, actives largely listed as inhibitors. hit rate 74% among 1,400. shares compounds with Nrf2 block. A549 ARE-firefly luciferase reporter, luminescence; also: % is scaled to controls: 0 for no effect and ±100 for the full control effect; nearly all actives have a fitted effect of over 65% in size
Starred values were filed as active, the others as inactive; ? = inconclusive; nt = not tested or not shown; [ ] = another dose, or the depositor's remark. A selection: hits, their analogues and other compounds. The true share with any hit is near 3%. Calls follow the shape of the dose curve; as a rule, active = well fitted curve in the direction sought with a large enough effect; inconclusive = small, poorly fitted or top-dose-only effect, or another doubt; inactive = no such curve, though single readings can be large; an effect the other way counts as inactive or inconclusive. Potency is read from the fitted curve at half-maximal effect.

SMILES | A549 tox-1 | TrxR1 substrate | Nrf2 activator | Nrf2 block | GALK inhibitor | TrxR1 inh | FLuc counter 3 | A549 tox-2 | ARE-Fluc inh
CC(=O)O[C@H]1CC[C@]2(C=O)C3CC[C@]4(C)[C@@H](C5=CC(=O)OC5)CC[C@]4(O)C3CC[C@]2(O)C1 (stereo partly specified) | -25.2% | -1.2% | nt | 0.259µM* | nt | 4.5% | 3.8% | ? | 0.366µM*
O=C(Nc1ccc(Oc2ccc(Cl)cc2)c(Cl)c1)c1cc(I)cc(I)c1O | ? | 7.6% | 0.0% | ? | nt | 20.5% | nt | nt | nt
CC12CCC3C(CCC4(O)CC(O)CCC34C=O)C1(O)CCC2C1=CC(=O)OC1 (stereo unspecified) | ? | -0.2% | -2.5% | 0.461µM* | nt | -9.0% | 2.2% | ? | 0.411µM*
C[C@]12CC[C@@H]3c4ccc(O)cc4C[C@@H](CCCCCCCCCS(=O)CCCC(F)(F)C(F)(F)F)[C@H]3[C@@H]1CC[C@@H]2O (stereo partly specified) | nt | ? | nt | nt | nt | -4.6%[57.1 µM] | nt | nt | nt
COc1cc2c3cc1Oc1cc(ccc1O)C[C@@H]1c4c(cc(OC)c(O)c4Oc4cccc(c4)C[C@@H]3N(C)CC2)CC[N+]1(C)C | -7.4% | 5.0% | -0.1% | 3.0% | nt | 9.6% | nt | nt | nt
CC(C)(C)c1cc(C=C(C#N)C#N)cc(C(C)(C)C)c1O | ? | ? | 0.1% | 0.651µM* | nt | ? | -2.6% | ? | 1.3µM*
CC(C)(O)/C=C/C(=O)[C@](C)(O)C1[C@H](O)C[C@@]2(C)C3CC=C4C(C[C@H](O)[C@@H](O)C4(C)C)[C@]3(C)C(=O)C[C@]12C (stereo partly specified) | ? | 3.3%[57.1 µM] | 13.2% | 0.411µM* | nt | 6.8%[57.1 µM] | 0.6% | ? | 1.3µM*
COc1cccc(NC(=O)CCc2nc(-c3ccc(C(C)(C)C)cc3)no2)c1 | -2.9% | -9.9% | -3.9% | 0.259µM* | nt | 7.5% | 2.39µM* | -4.8% | 0.92µM*
COc1ccccc1N=c1scc(-c2ccc(S(=O)(=O)N3CCCC3)cc2)n1C | -17.3% | -1.0% | -0.8% | 3.66µM* | nt | 1.7% | 1.0% | -25.7% | 6.51µM*
O=C1CCCCC1 | -1.2% | 14.0% | 0.5% | -0.1% | nt | 50.8% | nt | nt | nt
O=C(CN1CCOCC1)c1cccc([N+](=O)[O-])c1 | nt | 5.2% | nt | nt | nt | ? | nt | nt | nt
CC(C)N1CC=C(c2c[nH]c3ccccc23)CC1 | ? | 2.2% | 3.0% | 1.64µM* | 2.3% | 4.1% | -1.3% | -10.3% | nt
CC(=O)c1cccc(NC(=O)c2cc3c(s2)-c2c(C)cccc2OC3)c1 | -17.2% | 13.7% | 2.5% | 7.31µM* | nt | 8.3% | -14.0% | -21.7% | 6.51µM*
C[C@H]1CCCC=CC2C[C@H](O)C[C@@H]2[C@H](O)C=CC(=O)O1 (stereo partly specified) | nt | 1.8% | nt | nt | nt | 8.1% | 1.4% | ? | 0.231µM*
CCOc1ccc(NC(=O)CN(c2ccc(Cl)cc2C)S(=O)(=O)c2ccccc2)cc1 | -16.8% | -8.0% | 3.3% | ? | nt | 13.9% | nt | nt | nt
O=C(CN1CCOCC1)c1ccc2ccccc2c1 | nt | -1.8% | nt | nt | nt | ? | nt | nt | nt
Cc1ccc(-n2nc3c(=O)n(CC(=O)Nc4ccccc4F)nc(C)c3c2C)c(C)c1 | -1.2% | -1.3% | 5.1% | ? | nt | 11.6% | nt | nt | nt
COc1ccc(C[C@H]2NC[C@H](O)[C@H]2OC(C)=O)cc1 | ? | 5.5% | -1.3% | 0.116µM* | nt | 39.8µM* | -18.0% | 0.7% | 7.31µM*
CC1OC(OC2C=C3CCC4C(CCC5(C)C(c6ccc(=O)oc6)CCC45O)C3(C)CC2)C(O)C(OC2OC(CO)C(O)C(O)C2O)C1O (stereo unspecified) | ? | -7.8%[11.4 µM] | -2.3% | 0.0731µM* | nt | -6.2%[11.4 µM] | 1.7% | ? | 0.0082µM*
Cc1ccc(C(=O)CN2CCOCC2)cc1 | nt | 10.5% | nt | nt | nt | 15.5% | nt | nt | nt
CC1=CC(O)C(O)C2(C)C1CC1OC(=O)C(O)C3C(C)C(O)C4(O)OCC13C42 (stereo unspecified) | -19.9% | 9.2%[57.1 µM] | -0.5% | 2.91µM* | nt | 4.7%[11.4 µM] | -2.0% | -24.2% | 5.17µM*
C[C@]12CC[C@H]3[C@@H](CC[C@]4(O)C[C@@H](O)CC[C@]34C=O)[C@@]1(O)CC[C@@H]2C1=CC(=O)OC1 | ? | 0.1% | -2.8% | 0.259µM* | nt | 7.9% | 1.3% | -55.2% | 0.411µM*
Cc1c(-c2ccc(Br)cc2)c(=O)oc2ccc(OC(=O)N3CCOCC3)cc12 | ? | 6.6%[57.1 µM] | 6.0% | nt | nt | 8.8%[57.1 µM] | nt | nt | nt
CCN(CC)C1=NC(=[N+](CC)CC)c2ccccc21 | ? | 3.7% | -0.2% | 2.06µM* | 3.0% | -3.0% | 4.3% | -24.0% | 4.61µM*
CCCCCCCCCCCCCC(=O)O[C@@H]1[C@@H](C)[C@@]2(O)[C@@H](C=C(CO)C[C@@]3(O)C(=O)C(C)=C[C@@H]23)C2C(C)(C)[C@@]21OC(C)=O (stereo partly specified) | nt | ? | nt | nt | nt | 19.9%[57.1 µM] | nt | nt | nt
Cc1c(C)c2c(OCC(=O)N[C@@H](C)C(=O)O)cc3c(c2oc1=O)CCC(C)(C)O3 | 0.9% | 212.3%[57.1 µM] | -0.7% | -3.2% | -1.1% | 56.4%[57.1 µM] | nt | nt | nt
C[C@H]1O[C@@H](OC2CC[C@]3(C=O)[C@H]4CC[C@]5(C)[C@@H](C6=CC(=O)OC6)CC[C@]5(O)[C@@H]4CC[C@]3(O)C2)CC2OC(C)(C)OC21 (stereo partly specified) | ? | 4.8%[57.1 µM] | -3.5% | 0.164µM* | -0.2% | 15.1%[57.1 µM] | -0.8% | ? | 0.0651µM*
CN(C)c1ccc(C=C(C#N)C#N)cc1 | 0.1% | -8.2% | -0.3% | 3.3% | -1.1% | 7.3%[57.1 µM] | nt | nt | nt
COc1cc2c3c(c1OC)Oc1ccc(cc1)C[C@H]1c4c(cc(OC)c(OC)c4Oc4ccc(cc4)C[C@@H]3N(C)CC2)CCN1C | -27.0% | 4.3% | 0.5% | -7.3% | nt | ? | nt | nt | nt
CC12CCC3C(CCC4(O)CC(O)CCC34C=NO)C1(O)CCC2C1=COC(=O)C1 (stereo unspecified) | ? | -4.8% | -2.6% | 0.058µM* | nt | -4.5% | 1.2% | ? | 0.103µM*
